{"source": "PubChem BioAssay (NCI)", "note": "About 79,000 compounds went through this panel and 15% of them were active in at least one assay; those are over-represented in the sample as a whole. Activity calls are given as the source filed them. Rule as the data show it: active = growth inhibition above about 70%; inactive = the rest."}
{"assay": "NCI Yeast Anticancer Drug Screen. Data for the rad50 strain (AID 155);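 also: 0% = growth of vehicle-only cultures of the same strain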", "settings": "S. cerevisiae rad50 strain growth inhibition, hits give high values; at 50.0 µM unless noted", "how_it_was_run": "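Inhibition values express reduced yeast growth in compound-treated cultures relative to vehicle-treated controls.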"}
{"smiles": "CC(=O)Nc1ccc(S(=O)(=O)O)c(OC(C)=O)c1", "growth inhibition": "20.8% (inactive)"}
{"smiles": "CN(C)CCN1CC2Cc3ccccc3C1c1ccccc12", "note": "(stereo not given)", "growth inhibition": "24.1% (inactive)"}
{"smiles": "COc1cc(/C=N/NC(=O)c2ccccc2NC(=O)c2ccccc2)ccc1O", "growth inhibition": "2.05% (inactive)"}
{"smiles": "NC(=S)Cc1ccncc1", "growth inhibition": "12.8% (inactive)"}
{"smiles": "COc1ccc2nc3cc(Cl)ccc3c(SCC(=O)Nc3ccccc3-c3ccccc3NC(=O)CSc3c4ccc(Cl)cc4nc4ccc(OC)cc34)c2c1", "growth inhibition": "-0.1% (inactive)"}
{"smiles": "COC1C(CO)OC(O)C(O)C1O", "note": "(stereo not given)", "growth inhibition": "-6.75% (inactive)"}
{"smiles": "CCNC(=O)Nc1cccc(C)n1", "growth inhibition": "14.9% (inactive)"}
{"smiles": "CCCCCCCCCCCCC(C)O", "note": "(stereo not given)", "growth inhibition": "-23.2% (inactive)"}
{"smiles": "COc1ccc(C2=Nc3c(nc(OC)[nH]c3=O)NC(c3ccccc3)C2)cc1", "note": "(stereo not given)", "growth inhibition": "12.3% (inactive)"}
{"smiles": "CO[C@@H]1C2=CC=CC=C[C@H]2n2c(=O)n(-c3ccccc3)c(=O)n21", "growth inhibition": "-10.2% (inactive)"}
{"smiles": "CC1(C)OCC2OC3(c4nc(C#N)c(N)o4)OC(C)(C)OC3C2O1", "note": "(stereo not given)", "growth inhibition": "-18.8% (inactive)"}
{"smiles": "O=C1C2CCC2C(=O)N1c1ccc2ccccc2c1", "note": "(stereo not given)", "growth inhibition": "-38.5% (inactive)"}
{"smiles": "CC1(C)C2(Cl)C(Cl)=C(Cl)C13C(Cl)(c1ccc([N+](=O)[O-])cc1C1(Cl)C(Cl)(Cl)C4(Cl)C(Cl)=C(Cl)C13C4(C)C)C2(Cl)Cl", "note": "(stereo not given)", "growth inhibition": "0.55% (inactive)"}
{"smiles": "CCCCCCCCCCCCCCCCNC(=O)C(=O)/C=C(\\O)c1ccc(C)cc1", "growth inhibition": "1.15% (inactive)"}
{"smiles": "NS(=O)(=O)c1ccc(N=Nc2ncccc2O)cc1", "growth inhibition": "19.4% (inactive)"}
{"smiles": "O=C(O)C1(F)CC1(c1ccccc1)c1ccccc1", "note": "(stereo not given)", "growth inhibition": "-4.7% (inactive)"}
{"smiles": "CCCCCCCCCCCC[N+](C)(C)C(C)Cc1ccccc1", "note": "(stereo not given)", "growth inhibition": "99.3% (active)"}
{"smiles": "CCOC(OCC)N1C(=O)C2(C(OCC)OCC)CC3C(OC(=O)N3N)c3cccc1c32", "note": "(stereo not given)", "growth inhibition": "-16.4% (inactive)"}
{"smiles": "CCCCCC(=O)NNC(=O)CCCCC", "growth inhibition": "7.35% (inactive)"}
{"smiles": "COc1cc(C(=O)O)cc(I)c1OC", "growth inhibition": "-3.3% (inactive)"}
{"smiles": "CN(Cc1ccc2nc(N)nc(N)c2c1)c1ccc(C(=O)NC(CCC(=O)O)C(=O)O)cc1", "note": "(stereo not given)", "growth inhibition": "65.3% (inactive)"}
{"smiles": "COc1ccc(OC(C)C(=O)O)c2c(=O)ccccc12", "note": "(stereo not given)", "growth inhibition": "13.9% (inactive)"}
{"smiles": "O=P1(NC23CC4CC(CC(C4)C2)C3)OC(CCl)=NC1c1ccc(C2N=C(CCl)OP2(=O)NC23CC4CC(CC(C4)C2)C3)cc1", "note": "(stereo not given)", "growth inhibition": "-56.6% (inactive)"}
{"smiles": "CCCCC/C(=N\\c1nc[nH]c1C(N)=O)OCC", "growth inhibition": "-29.9% (inactive)"}
{"smiles": "CC(C)c1ccc(/C(C(=O)O)=C(\\O)C(=O)O)cc1", "growth inhibition": "-14.4% (inactive)"}
{"smiles": "O=C1CC(c2ccccc2)N1c1ccccc1", "note": "(stereo not given)", "growth inhibition": "-17.9% (inactive)"}
{"smiles": "C=C(C)C(C(=O)OCC)C(=O)OCC", "growth inhibition": "3.4% (inactive)"}
{"smiles": "CO/C(=N\\N=C\\c1ccc(Cl)cc1Cl)c1ccncc1", "growth inhibition": "-25.9% (inactive)"}
{"smiles": "COc1ccc2[nH]c3c(C)c4c(c(C)c3c2c1)CN(C)C=C4", "growth inhibition": "45.6% (inactive)"}
{"smiles": "O=C(O)C1CCc2ccccc21", "note": "(stereo not given)", "growth inhibition": "-15.8% (inactive)"}
{"smiles": "C[N+]1(C)CCc2cc(O)c(O)cc2C1Cc1ccc(O)c(O)c1", "note": "(stereo not given)", "growth inhibition": "-4.35% (inactive)"}
{"smiles": "CCc1c(CC)c(CC)c(CC)c(CC)c1CC", "growth inhibition": "-42.3% (inactive)"}
{"smiles": "CCC1(CC)SC=C(C)NC1=O", "growth inhibition": "-4.65% (inactive)"}
{"smiles": "CCOC(=O)c1cc2ccccc2cc1N=N", "growth inhibition": "8.3% (inactive)"}
{"smiles": "COc1ccc(COC(=O)Nc2ccc(Br)cc2)c(OC)c1", "growth inhibition": "-5.05% (inactive)"}
{"smiles": "Cc1ncc(CO)c(/C=N\\OCc2cccc(Cl)c2)c1O", "growth inhibition": "31.1% (inactive)"}
{"smiles": "N#CCCC(CC#N)N1CCN(CCO)CC1", "note": "(stereo not given)", "growth inhibition": "-35.1% (inactive)"}
{"smiles": "C/C(=N\\NC(=O)c1ccncc1)c1cc(Cl)ccc1Cl", "growth inhibition": "2.9% (inactive)"}
{"smiles": "COC(=O)/C([O-])=C(\\C(=O)OC)[n+]1cc(Br)cc2ccccc21", "growth inhibition": "4.15% (inactive)"}
{"smiles": "CC1OC(O[C@H]2CC[C@]3(C)[C@H]4CC=C5[C@@H]6[C@@H](C)[C@H](C)CC[C@]6(C(=O)OC6OC(CO)C(O)C(O)C6O)CC[C@@]5(C(=O)O)[C@]4(C)CC[C@H]3C2(C)C)C(O)C(O)C1O", "note": "(stereo not given in full)", "growth inhibition": "-11.8% (inactive)"}
{"assay": "NCI Yeast Anticancer Drug Screen. Data for the mec2-1 strain (AID 157)", "settings": "S. cerevisiae mec2-1 strain, hits give high values; at 50.0 µM unless noted", "how_it_was_run": "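Each compound was tested on mec2-1 yeast, a strain altered in DNA damage repair or cell cycle control. Growth inhibition is reported relative to vehicle.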"}
{"smiles": "CC(=O)Nc1ccc(S(=O)(=O)O)c(OC(C)=O)c1", "growth inhibition": "-7.2% (inactive)"}
{"smiles": "CN(C)CCN1CC2Cc3ccccc3C1c1ccccc12", "note": "(stereo not given)", "growth inhibition": "-6.5% (inactive)"}
{"smiles": "COc1cc(/C=N/NC(=O)c2ccccc2NC(=O)c2ccccc2)ccc1O", "growth inhibition": "-13% (inactive)"}
{"smiles": "NC(=S)Cc1ccncc1", "growth inhibition": "6.15% (inactive)"}
{"smiles": "COc1ccc2nc3cc(Cl)ccc3c(SCC(=O)Nc3ccccc3-c3ccccc3NC(=O)CSc3c4ccc(Cl)cc4nc4ccc(OC)cc34)c2c1", "growth inhibition": "-2.9% (inactive)"}
{"smiles": "COC1C(CO)OC(O)C(O)C1O", "note": "(stereo not given)", "growth inhibition": "2.25% (inactive)"}
{"smiles": "CCNC(=O)Nc1cccc(C)n1", "growth inhibition": "14.1% (inactive)"}
{"smiles": "CCCCCCCCCCCCC(C)O", "note": "(stereo not given)", "growth inhibition": "-50.1% (inactive)"}
{"smiles": "COc1ccc(C2=Nc3c(nc(OC)[nH]c3=O)NC(c3ccccc3)C2)cc1", "note": "(stereo not given)", "growth inhibition": "10.2% (inactive)"}
{"smiles": "CO[C@@H]1C2=CC=CC=C[C@H]2n2c(=O)n(-c3ccccc3)c(=O)n21", "growth inhibition": "18.6% (inactive)"}
{"smiles": "CC1(C)OCC2OC3(c4nc(C#N)c(N)o4)OC(C)(C)OC3C2O1", "note": "(stereo not given)", "growth inhibition": "-7.05% (inactive)"}
{"smiles": "O=C1C2CCC2C(=O)N1c1ccc2ccccc2c1", "note": "(stereo not given)", "growth inhibition": "-1% (inactive)"}
{"smiles": "CC1(C)C2(Cl)C(Cl)=C(Cl)C13C(Cl)(c1ccc([N+](=O)[O-])cc1C1(Cl)C(Cl)(Cl)C4(Cl)C(Cl)=C(Cl)C13C4(C)C)C2(Cl)Cl", "note": "(stereo not given)", "growth inhibition": "-10.1% (inactive)"}
{"smiles": "CCCCCCCCCCCCCCCCNC(=O)C(=O)/C=C(\\O)c1ccc(C)cc1", "growth inhibition": "-24.4% (inactive)"}
{"smiles": "NS(=O)(=O)c1ccc(N=Nc2ncccc2O)cc1", "growth inhibition": "3.4% (inactive)"}
{"smiles": "O=C(O)C1(F)CC1(c1ccccc1)c1ccccc1", "note": "(stereo not given)", "growth inhibition": "9.7% (inactive)"}
{"smiles": "CCCCCCCCCCCC[N+](C)(C)C(C)Cc1ccccc1", "note": "(stereo not given)", "growth inhibition": "99.5% (active)"}
{"smiles": "CCOC(OCC)N1C(=O)C2(C(OCC)OCC)CC3C(OC(=O)N3N)c3cccc1c32", "note": "(stereo not given)", "growth inhibition": "4.15% (inactive)"}
{"smiles": "CCCCCC(=O)NNC(=O)CCCCC", "growth inhibition": "13.8% (inactive)"}
{"smiles": "COc1cc(C(=O)O)cc(I)c1OC", "growth inhibition": "25.1% (inactive)"}
{"smiles": "CN(Cc1ccc2nc(N)nc(N)c2c1)c1ccc(C(=O)NC(CCC(=O)O)C(=O)O)cc1", "note": "(stereo not given)", "growth inhibition": "88.8% (active)"}
{"smiles": "COc1ccc(OC(C)C(=O)O)c2c(=O)ccccc12", "note": "(stereo not given)", "growth inhibition": "10.7% (inactive)"}
{"smiles": "O=P1(NC23CC4CC(CC(C4)C2)C3)OC(CCl)=NC1c1ccc(C2N=C(CCl)OP2(=O)NC23CC4CC(CC(C4)C2)C3)cc1", "note": "(stereo not given)", "growth inhibition": "-32.7% (inactive)"}
{"smiles": "CCCCC/C(=N\\c1nc[nH]c1C(N)=O)OCC", "growth inhibition": "-12.9% (inactive)"}
{"smiles": "CC(C)c1ccc(/C(C(=O)O)=C(\\O)C(=O)O)cc1", "growth inhibition": "-7.25% (inactive)"}
{"smiles": "O=C1CC(c2ccccc2)N1c1ccccc1", "note": "(stereo not given)", "growth inhibition": "-34% (inactive)"}
{"smiles": "C=C(C)C(C(=O)OCC)C(=O)OCC", "growth inhibition": "-2.75% (inactive)"}
{"smiles": "CO/C(=N\\N=C\\c1ccc(Cl)cc1Cl)c1ccncc1", "growth inhibition": "-40.4% (inactive)"}
{"smiles": "COc1ccc2[nH]c3c(C)c4c(c(C)c3c2c1)CN(C)C=C4", "growth inhibition": "48.2% (inactive)"}
{"smiles": "O=C(O)C1CCc2ccccc21", "note": "(stereo not given)", "growth inhibition": "-46.5% (inactive)"}
{"smiles": "C[N+]1(C)CCc2cc(O)c(O)cc2C1Cc1ccc(O)c(O)c1", "note": "(stereo not given)", "growth inhibition": "24.6% (inactive)"}
{"smiles": "CCc1c(CC)c(CC)c(CC)c(CC)c1CC", "growth inhibition": "-14.7% (inactive)"}
{"smiles": "CCC1(CC)SC=C(C)NC1=O", "growth inhibition": "-1.65% (inactive)"}
{"smiles": "CCOC(=O)c1cc2ccccc2cc1N=N", "growth inhibition": "16.7% (inactive)"}
{"smiles": "COc1ccc(COC(=O)Nc2ccc(Br)cc2)c(OC)c1", "growth inhibition": "33.6% (inactive)"}
{"smiles": "Cc1ncc(CO)c(/C=N\\OCc2cccc(Cl)c2)c1O", "growth inhibition": "16.3% (inactive)"}
{"smiles": "N#CCCC(CC#N)N1CCN(CCO)CC1", "note": "(stereo not given)", "growth inhibition": "-43.9% (inactive)"}
{"smiles": "C/C(=N\\NC(=O)c1ccncc1)c1cc(Cl)ccc1Cl", "growth inhibition": "5.4% (inactive)"}
{"smiles": "COC(=O)/C([O-])=C(\\C(=O)OC)[n+]1cc(Br)cc2ccccc21", "growth inhibition": "1.85% (inactive)"}
{"smiles": "CC1OC(O[C@H]2CC[C@]3(C)[C@H]4CC=C5[C@@H]6[C@@H](C)[C@H](C)CC[C@]6(C(=O)OC6OC(CO)C(O)C(O)C6O)CC[C@@]5(C(=O)O)[C@]4(C)CC[C@H]3C2(C)C)C(O)C(O)C1O", "note": "(stereo not given in full)", "growth inhibition": "-1.8% (inactive)"}
